Assay results as given in PubChem BioAssay (EPA / NIEHS).
The source made the active and inactive calls. Rule for the calls: active = hit-call score of the fitted dose curve at least 0.9, where 1 is the maximum; inactive = score below 0.9.

Molecular target: Hepatocyte nuclear factor 3-beta (Homo sapiens) (UniProt Q9Y261)
Sequence (Q9Y261 whole entry, looked up): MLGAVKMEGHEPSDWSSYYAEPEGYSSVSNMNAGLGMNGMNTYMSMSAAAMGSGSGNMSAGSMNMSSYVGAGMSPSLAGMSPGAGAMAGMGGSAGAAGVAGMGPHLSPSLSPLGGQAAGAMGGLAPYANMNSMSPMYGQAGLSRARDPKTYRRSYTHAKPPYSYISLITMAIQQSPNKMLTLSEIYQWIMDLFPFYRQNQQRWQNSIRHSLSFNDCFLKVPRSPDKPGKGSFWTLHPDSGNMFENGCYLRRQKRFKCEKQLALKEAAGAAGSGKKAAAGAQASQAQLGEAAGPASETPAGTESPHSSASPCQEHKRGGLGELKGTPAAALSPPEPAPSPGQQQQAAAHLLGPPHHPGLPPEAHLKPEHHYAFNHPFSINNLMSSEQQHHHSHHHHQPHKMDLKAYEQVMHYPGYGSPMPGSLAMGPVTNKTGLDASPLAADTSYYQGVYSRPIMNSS
Experiment: ATG_FoxA2_CIS: Attagene CIS-FACTORIAL HepG2 Assay for human Forkhead box A2 (FOXA2) (AID 2282942)
Conditions: HepG2 cis-reporter transcription factor activity, 24 h; actives raise or lower the signal
Method in brief: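 HepG2 cells transiently transfected with multiple cis-regulated reporter transcription units, dosed for 24 h. Reporter mRNA measured by RT-PCR, 6-FAM labelling, HpaI digestion and capillary electrophoresis; bidirectional fitting against DMSO baseline.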
With `Cc1ccc(C(=O)O)o1` the outcome was “inactive”. In the case of `CC(C#N)(CCC(=O)O)N=NC(C)(C#N)CCC(=O)O` (centres undefined), the outcome is reported as “inactive”. With `O=C(Cl)c1cccc(C(=O)Cl)c1` the outcome was “inactive”. In the case of `C=CC(=O)OCCn1c(=O)n(CCOC(=O)C=C)c(=O)n(CCOC(=O)C=C)c1=O`, the AC50 is reported as 52.4 µM (active). In the case of `N#Cc1ccc(CC(=NNC(=O)Nc2ccc(OC(F)(F)F)cc2)c2cccc(C(F)(F)F)c2)cc1`, the outcome is reported as “inactive”. For `CCCC/C=C\CCCCCCCCCC=O`, the outcome was “inactive”. With `CC1(C)CCC(C)(C)c2cc(C(=O)Nc3ccc(C(=O)O)cc3)ccc21` the outcome was “inactive”. In the case of `O=c1oc(=O)c2cc3c(=O)oc(=O)c3cc12`, the outcome is reported as “inactive”. With `CCCCCCCCCCCCSC` the outcome was “inactive”. With `CCN(CC)CCOC(=O)c1ccc(N)cc1` the outcome was “inactive”. For `NC(=O)c1ccccc1Cl`, the outcome was “inactive”. In the case of `CCc1c(C)cc(N)c(CC)c1N`, the outcome is reported as “inactive”. In the case of `C=C(C)C1CCC(C)CC1O` (centres undefined), the outcome is reported as “inactive”. For `CCOc1ccccc1OCC`, the outcome was “inactive”. For `CC1CCC(C(C)CS)CC1S` (centres undefined), the outcome was “inactive”. With `CN(C)CCCN` the outcome was “inactive”. With `C=C(C)[C@@H]1CC[C@@H](C)C[C@@H]1O` the outcome was “inactive”. In the case of `O=S(=O)(O)NC1CCCCC1`, the outcome is reported as “inactive”. With `CC1=CC(=O)NS(=O)(=O)O1` the outcome was “inactive”. With `CC(C)CCCCCCCOC(=O)c1ccc(C(=O)OCCCCCCCC(C)C)c(C(=O)OCCCCCCCC(C)C)c1` the outcome was “inactive”. For `C/C=C(\C)C(=O)OCc1ccccc1`, the outcome was “inactive”. With `CC(C)C[C@H]1C(=O)N2CCC[C@H]2[C@]2(O)O[C@](NC(=O)[C@@H]3C=C4c5cccc6[nH]c(Br)c(c56)C[C@H]4N(C)C3)(C(C)C)C(=O)N12` the outcome was “inactive”. With `COC(=O)c1ccc(C)cc1` the outcome was “inactive”. In the case of `C=C(C)[C@@H]1CCC2=CC(=O)C[C@@H](C)[C@]2(C)C1`, the outcome is reported as “inactive”. For `CC1(C)[C@H]2CC[C@]1(C)[C@H](O)C2`, the outcome was “inactive”. For `CC(=O)OCCOC(C)=O`, the outcome was “inactive”. In the case of `CCCCC(CC)COCCC#N` (centres undefined), the outcome is reported as “inactive”. For `CCCCCCCCC`, the outcome was “inactive”. With `CC1CCC2CC1C2(C)C` (centres undefined) the outcome was “inactive”. In the case of `CC(C)(N)CO`, the outcome is reported as “inactive”. With `CCCCC(CC)COC(=O)/C=C\C(=O)OCC(CC)CCCC` (centres undefined) the outcome was “inactive”. For `Nc1cccc(S(=O)(=O)c2cccc(N)c2)c1`, the outcome was “inactive”. With `O=c1[nH]nnc2ccccc12` the outcome was “inactive”. With `C=C(C)C(=O)OCc1ccccc1` the outcome was “inactive”. In the case of `CCCCCCCCC=O`, the outcome is reported as “inactive”. For `Cc1ccc(C(C)C)cc1O`, the outcome was “inactive”. In the case of `C=CCOC(=O)CCC1CCCCC1`, the outcome is reported as “inactive”. In the case of `Cc1cccc(Nc2ccccc2C(=O)O)c1C`, the outcome is reported as “inactive”.

Tested on: not listed separately
Experiment: ATG_FoxO_CIS: Attagene CIS-FACTORIAL HepG2 Assay for human Forkhead box O (FoxO) (AID 2282943)
Conditions: HepG2 Attagene cis-reporter, FoxO element, mRNA; actives raise or lower the signal
Method in brief: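 24 h chemical exposure, HepG2 with transient cis-MRTU transfection. RNA extraction, oligo(dT) RT, reporter-specific PCR, primer-extension labelling, HpaI digestion, CE fragment analysis; bidirectional fit, DMSO baseline.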
With `Cc1ccc(C(=O)O)o1` the outcome was “inactive”. With `CC(C#N)(CCC(=O)O)N=NC(C)(C#N)CCC(=O)O` (centres undefined) the outcome was “inactive”. For `O=C(Cl)c1cccc(C(=O)Cl)c1`, the outcome was “inactive”. For `C=CC(=O)OCCn1c(=O)n(CCOC(=O)C=C)c(=O)n(CCOC(=O)C=C)c1=O`, the outcome was “inactive”. For `N#Cc1ccc(CC(=NNC(=O)Nc2ccc(OC(F)(F)F)cc2)c2cccc(C(F)(F)F)c2)cc1`, the outcome was “inactive”. With `CCCC/C=C\CCCCCCCCCC=O` the outcome was “inactive”. In the case of `CC1(C)CCC(C)(C)c2cc(C(=O)Nc3ccc(C(=O)O)cc3)ccc21`, the outcome is reported as “inactive”. With `O=c1oc(=O)c2cc3c(=O)oc(=O)c3cc12` the outcome was “inactive”. In the case of `CCCCCCCCCCCCSC`, the outcome is reported as “inactive”. With `CCN(CC)CCOC(=O)c1ccc(N)cc1` the outcome was “inactive”. In the case of `NC(=O)c1ccccc1Cl`, the outcome is reported as “inactive”. For `CCc1c(C)cc(N)c(CC)c1N`, the outcome was “inactive”. For `C=C(C)C1CCC(C)CC1O` (centres undefined), the outcome was “inactive”. For `CCOc1ccccc1OCC`, the outcome was “inactive”. In the case of `CC1CCC(C(C)CS)CC1S` (centres undefined), the outcome is reported as “inactive”. For `CN(C)CCCN`, the outcome was “inactive”. In the case of `C=C(C)[C@@H]1CC[C@@H](C)C[C@@H]1O`, the outcome is reported as “inactive”. With `O=S(=O)(O)NC1CCCCC1` the outcome was “inactive”. With `CC1=CC(=O)NS(=O)(=O)O1` the outcome was “inactive”. With `CC(C)CCCCCCCOC(=O)c1ccc(C(=O)OCCCCCCCC(C)C)c(C(=O)OCCCCCCCC(C)C)c1` the outcome was “inactive”. In the case of `C/C=C(\C)C(=O)OCc1ccccc1`, the outcome is reported as “inactive”. In the case of `CC(C)C[C@H]1C(=O)N2CCC[C@H]2[C@]2(O)O[C@](NC(=O)[C@@H]3C=C4c5cccc6[nH]c(Br)c(c56)C[C@H]4N(C)C3)(C(C)C)C(=O)N12`, the outcome is reported as “inactive”. In the case of `COC(=O)c1ccc(C)cc1`, the outcome is reported as “inactive”. With `C=C(C)[C@@H]1CCC2=CC(=O)C[C@@H](C)[C@]2(C)C1` the outcome was “inactive”. With `CC1(C)[C@H]2CC[C@]1(C)[C@H](O)C2` the outcome was “inactive”. With `CC(=O)OCCOC(C)=O` the outcome was “inactive”. For `CCCCC(CC)COCCC#N` (centres undefined), the outcome was “inactive”. With `CCCCCCCCC` the outcome was “inactive”. With `CC1CCC2CC1C2(C)C` (centres undefined) the outcome was “inactive”. For `CC(C)(N)CO`, the outcome was “inactive”. For `CCCCC(CC)COC(=O)/C=C\C(=O)OCC(CC)CCCC` (centres undefined), the outcome was “inactive”. In the case of `Nc1cccc(S(=O)(=O)c2cccc(N)c2)c1`, the outcome is reported as “inactive”. For `O=c1[nH]nnc2ccccc12`, the outcome was “inactive”. For `C=C(C)C(=O)OCc1ccccc1`, the outcome was “inactive”. With `CCCCCCCCC=O` the outcome was “inactive”. With `Cc1ccc(C(C)C)cc1O` the outcome was “inactive”. With `C=CCOC(=O)CCC1CCCCC1` the outcome was “inactive”. In the case of `Cc1cccc(Nc2ccccc2C(=O)O)c1C`, the outcome is reported as “inactive”.

Tested on: not listed separately
Experiment: ATG_GATA_CIS: Attagene CIS-FACTORIAL HepG2 Assay for human GATA Binding Protein (AID 2282944)
Conditions: HepG2 GATA cis-element reporter, Attagene multiplex mRNA; actives raise or lower the signal
Method in brief: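 Read-out: fluorescent reporter mRNA fragments resolved by capillary electrophoresis after RT-PCR. Human liver HepG2 cells carried transiently transfected cis-regulated reporter constructs; chemicals incubated 24 h; gain or loss of signal fitted relative to DMSO.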
In the case of `Cc1ccc(C(=O)O)o1`, the outcome is reported as “inactive”. For `CC(C#N)(CCC(=O)O)N=NC(C)(C#N)CCC(=O)O` (centres undefined), the outcome was “inactive”. With `O=C(Cl)c1cccc(C(=O)Cl)c1` the outcome was “inactive”. For `C=CC(=O)OCCn1c(=O)n(CCOC(=O)C=C)c(=O)n(CCOC(=O)C=C)c1=O`, the outcome was “inactive”. For `N#Cc1ccc(CC(=NNC(=O)Nc2ccc(OC(F)(F)F)cc2)c2cccc(C(F)(F)F)c2)cc1`, the outcome was “inactive”. For `CCCC/C=C\CCCCCCCCCC=O`, the outcome was “inactive”. With `CC1(C)CCC(C)(C)c2cc(C(=O)Nc3ccc(C(=O)O)cc3)ccc21` the outcome was “inactive”. In the case of `O=c1oc(=O)c2cc3c(=O)oc(=O)c3cc12`, the outcome is reported as “inactive”. In the case of `CCCCCCCCCCCCSC`, the outcome is reported as “inactive”. With `CCN(CC)CCOC(=O)c1ccc(N)cc1` the outcome was “inactive”. For `NC(=O)c1ccccc1Cl`, the outcome was “inactive”. For `CCc1c(C)cc(N)c(CC)c1N`, the outcome was “inactive”. With `C=C(C)C1CCC(C)CC1O` (centres undefined) the outcome was “inactive”. For `CCOc1ccccc1OCC`, the outcome was “inactive”. For `CC1CCC(C(C)CS)CC1S` (centres undefined), the AC50 was 61.1 µM (active). With `CN(C)CCCN` the outcome was “inactive”. In the case of `C=C(C)[C@@H]1CC[C@@H](C)C[C@@H]1O`, the outcome is reported as “inactive”. In the case of `O=S(=O)(O)NC1CCCCC1`, the outcome is reported as “inactive”. For `CC1=CC(=O)NS(=O)(=O)O1`, the outcome was “inactive”. In the case of `CC(C)CCCCCCCOC(=O)c1ccc(C(=O)OCCCCCCCC(C)C)c(C(=O)OCCCCCCCC(C)C)c1`, the outcome is reported as “inactive”. For `C/C=C(\C)C(=O)OCc1ccccc1`, the outcome was “inactive”. With `CC(C)C[C@H]1C(=O)N2CCC[C@H]2[C@]2(O)O[C@](NC(=O)[C@@H]3C=C4c5cccc6[nH]c(Br)c(c56)C[C@H]4N(C)C3)(C(C)C)C(=O)N12` the outcome was “inactive”. For `COC(=O)c1ccc(C)cc1`, the outcome was “inactive”. For `C=C(C)[C@@H]1CCC2=CC(=O)C[C@@H](C)[C@]2(C)C1`, the outcome was “inactive”. In the case of `CC1(C)[C@H]2CC[C@]1(C)[C@H](O)C2`, the outcome is reported as “inactive”. In the case of `CC(=O)OCCOC(C)=O`, the outcome is reported as “inactive”. For `CCCCC(CC)COCCC#N` (centres undefined), the outcome was “inactive”. For `CCCCCCCCC`, the outcome was “inactive”. In the case of `CC1CCC2CC1C2(C)C` (centres undefined), the outcome is reported as “inactive”. In the case of `CC(C)(N)CO`, the outcome is reported as “inactive”. In the case of `CCCCC(CC)COC(=O)/C=C\C(=O)OCC(CC)CCCC` (centres undefined), the outcome is reported as “inactive”. With `Nc1cccc(S(=O)(=O)c2cccc(N)c2)c1` the outcome was “inactive”. With `O=c1[nH]nnc2ccccc12` the outcome was “inactive”. In the case of `C=C(C)C(=O)OCc1ccccc1`, the outcome is reported as “inactive”. For `CCCCCCCCC=O`, the outcome was “inactive”. For `Cc1ccc(C(C)C)cc1O`, the outcome was “inactive”. With `C=CCOC(=O)CCC1CCCCC1` the outcome was “inactive”. For `Cc1cccc(Nc2ccccc2C(=O)O)c1C`, the outcome was “inactive”.
